We go through 28 compounds from PubChem BioAssay AID540333 (Southern Research Specialized Biocontainment Screening …, 2011).

The campaign covered roughly 10,000 compounds. About 320 (3.2%) were called active. The entries come from a sample that favours actives as a whole. Unmarked numbers belong to inactive results. Rule as the data show it: active = CPE inhibition mostly above about 9.1% (no sharp cut-off); inactive = mostly below about 7.2%.

This test can be described thus: Dengue virus cytopathic effect inhibitors, cell-based, CPE readout, HTS (AID 540333). The note with it: Dengue virus CPE inhibition in host cells, at 20 µM; stronger effect = higher value. Background: Damage to the host cells serves as the signal in cytopathic effect assays.
In the case of `C/C(=N\Nc1ccccn1)c1ccc(S(=O)(=O)NCc2ccco2)cc1`, the CPE inhibition entry was “inactive”.
With `CC1CN(CC(=O)Nc2ccccc2Sc2ccccc2)CC(C)O1` (stereo not drawn), the CPE inhibition is 0.145%.
Consider `CC(=O)Nc1ccc(OCC(O)CN2CCCCC2C)cc1` (stereo not drawn), for which the CPE inhibition is 0.255%.
With `O=C(NC1(C(F)(F)F)NC(=O)N(CCc2ccccc2)C1=O)C1CC1` (stereo not drawn), the CPE inhibition result was “inactive”.
In the case of `CCn1cc([N+](=O)[O-])c(C(=O)N2N=C(c3ccc(O)c(OC)c3)CC2c2ccccc2O)n1` (stereo not drawn), the CPE inhibition is 2.17%.
As to `Cc1ccccc1-n1c(-c2csc(C)c2C)n[nH]c1=S`, the CPE inhibition is 0.5%.
Under `CCN(CC)c1ccc(/C=N/NC(=S)NCc2ccccc2)c(O)c1` stands “inactive”.
In the case of `O=C1CN(C(=O)COc2ccc(Br)cc2F)c2ccccc2N1`, the CPE inhibition result is “inactive”.
Turning to `COCCCNC(=S)NC1CCCCC1`, the CPE inhibition entry was “inactive”.
Under `Cc1ccc(-c2cc3nc(-c4ccc(Br)cc4)cc(N)n3n2)cc1` stands 8.6%; under `CCn1cc(Cl)c(C(=O)N2N=C(c3ccc4ccccc4c3)CC2c2ccccc2O)n1` (stereo not drawn), 10% (active).
As to `Cc1cccc(NCCC#N)c1`, the CPE inhibition entry was “inactive”.
`O=C(c1cccc(NS(=O)(=O)c2ccc(F)c(F)c2)c1)N1CCN(C(c2ccccc2)c2ccccc2)CC1`: the CPE inhibition was 39.5% (active).
As to `CN(CC(=O)Nc1ccc(Cl)cc1)c1ccc(S(=O)(=O)N2CCCCC2)cc1[N+](=O)[O-]`, the CPE inhibition is 13% (active).
For `CC(C)(C)c1ccc(C(=O)NCc2nnc(SCC(=O)N3CCCc4ccccc43)n2-c2ccccc2)cc1`, the CPE inhibition was 5.59%.
As to `COc1cccc(C(=O)NC(=S)Nc2ccc(N(C)C)cc2)c1`, the CPE inhibition entry was “inactive”.
With `O=C(CCc1ccc(Oc2cc([N+](=O)[O-])cc([N+](=O)[O-])c2)cc1)N1CCCCCC1`, the CPE inhibition was 12.4% (active).
Under `CCc1cccc(C)c1NC(=O)CSc1nc(-c2ccccc2F)nc2nc[nH]c12` stands “inactive”; under `O=C1C=C(c2ccc(Cl)c(C(F)(F)F)c2)C[C@@H](c2ccc3c(c2)OCO3)C1`, 7.58%; under `COCCNC(=O)CCCC(=O)NCCOC`, “inactive”.
For `CC12CCC(C(=O)N(NC(=O)c3cccnc3)C1=O)C2(C)C` (stereo not drawn), the CPE inhibition is 2.09%.
With `CC(=O)Nc1ccc(Nc2nc(C)c([N+](=O)[O-])c(Nc3ccc(NC(C)=O)cc3)n2)cc1`, the CPE inhibition entry is “inactive”.
Regarding `O=C(Nc1nnc(-c2ccc(Cl)cc2)o1)C1=COCCO1`, the CPE inhibition was 0.23%.
As for `COc1ccc(/C=N/N2CCN(C3c4ccccc4-c4ccccc43)CC2)cc1OC`, the CPE inhibition is 0.5%.
Next, `NS(=O)(=O)c1cccc(NC(=O)CSc2ncc(C(F)(F)F)cc2Cl)c1`: 3.56%; `CCOC(=O)[C@H]1[C@H]2COc3ccc(OC)cc3[C@@H]2N2C(=O)c3ccc(F)cc3NC(=O)[C@@]12C`: “inactive”; `Cc1ccc(C(C(=O)NC2CCCCC2)N(Cc2ccccc2)C(=O)Cc2c[nH]c3ccccc23)o1` (stereo not drawn): 24.2% (active).
On to `O=C(Nc1nc2ccc3ccccc3c2s1)c1ccc(N2CCCCC2)c([N+](=O)[O-])c1`, for which the CPE inhibition is 13.2% (active).
